The text below walks through data of PubChem BioAssay.

Activity calls are given as the source filed them. Unless noted, no rule for the calls is given here.

Experiment [1] can be described thus: compound effects on lung adenocarcinoma cell viability – A549, calcein-AM fluorescence, 48 h, basal, profiling panel (AID 1162). Also: test concentration not given here. Particulars: higher = more signal.
Experiment [2] in a line: compound effects on differentiated 3T3-L1 adipocyte viability – cell-based, 3T3-L1 adipocytes, calcein-AM fluorescence, 48 h, basal, profiling panel (AID 1163). Also: test concentration not given here. The settings on record: 3T3-L1 adipocytes viability, higher = more signal.
The nature of experiment [3]: compound effects on hepatocellular carcinoma cell viability – HepG2, calcein-AM fluorescence, 48 h, basal, profiling panel (AID 1164). Also: test concentration not given here. Particulars: higher = more signal.
Experiment [4] can be described thus: compound effects on multiple myeloma cell viability – MM1S, calcein-AM fluorescence, 48 h, basal, profiling panel (AID 1165).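 Also: viability of MM1S multiple myeloma cells under basal unstimulated conditions; test concentration not given here.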 Particulars: higher = more signal.
A short description of experiment [5]: calcein-AM signal in unstimulated myeloma cells – cell-based, calcein-AM fluorescence, 48 h, PK04 Diversity Set, profiling panel (AID 1166).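 Also: cells grown under basal conditions without added stimulus; test concentration not given here.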 The settings on record: RPMI8226 myeloma viability, higher = more signal.
Experiment [6] in a line: JC-1 mitochondrial signal, unstimulated HepG2 cells – cell-based, JC-1 fluorescence, 24 h, 100 nL compound, profiling panel (AID 1167). Also: test concentration not given here. The settings on record: HepG2 mitochondrial potential, higher = more signal.
A short description of experiment [7]: JC-1 mitochondrial signal, unstimulated adipocytes – cell-based, JC-1 fluorescence, 3T3-L1 adipocytes, 24 h, 100 nL compound, profiling panel (AID 1168). Also: test concentration not given here. Particulars: JC-1 mitochondrial fluorescence, higher = more signal, called active from +8 up or from −8 down.
Experiment [8] in a line: JC-1 mitochondrial signal, unstimulated myeloma cells – cell-based, JC-1 fluorescence, RPMI8226, 24 h, 100 nL compound, profiling panel (AID 1169). Also: test concentration not given here. Particulars: JC-1 mitochondrial potential fluorescence, higher = more signal.
A short description of experiment [9]: JC-1 mitochondrial signal, unstimulated MM1S myeloma – cell-based, JC-1 fluorescence, 24 h, 100 nL compound, profiling panel (AID 1170). Also: test concentration not given here. The settings on record: MM1S mitochondrial potential, higher = more signal.
The nature of experiment [10]: resazurin metabolic signal in A549 cells – cell-based, resazurin fluorescence, 24 h, PK04 Diversity Set, profiling panel (AID 1171). Also: test concentration not given here. The settings on record: A549 viability, higher = more signal, called active from +8 up or from −8 down. (Alamar Blue is a resazurin reagent that responds to reducing activity.)
Experiment [11] can be described thus: resazurin metabolic signal in HepG2 cells – cell-based, resazurin fluorescence, 24 h, PK04 Diversity Set, profiling panel (AID 1172). Also: test concentration not given here. Particulars: HepG2 viability, higher = more signal.
Experiment [12] in a line: budding yeast growth changes without added modifier – OD600, strain BY4716, 24 h, basal condition, primary screen (AID 1173). The settings on record: S. cerevisiae BY4716 growth, OD600, 24 h; higher = more signal, called active from +8 up or from −8 down.
A short description of experiment [13]: viability profiling in MM1S myeloma cells – cell-based, resazurin fluorescence, basal, 24 h, PK04 Diversity Set, profiling panel (AID 1174). Also: test concentration not given here. The settings on record: higher = more signal, called active from +8 up or from −8 down.
The target of experiment [14] is Dihydroorotate dehydrogenase (quinone), mitochondrial (Plasmodium falciparum (isolate 3D7)) (UniProt Q08210). The experiment can be described thus: inhibition of P. falciparum DHODH – biochemical, C-terminal His tag, absorbance 600 nm, primary screen (AID 1175).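 Also: recombinant parasite enzyme with a five histidine tag at its C terminus; test concentration not given here.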 Particulars: PfDHODH enzyme, DCIP absorbance 600 nm; higher = more signal, called active from +8 up or from −8 down.

A short description of experiment [15]: inhibition of PAO1 biofilm formation – strain PAO1, LB-PBS medium, absorbance 600 nm, primary screen (AID 1176). Also: test concentration not given here. Particulars: P. aeruginosa PAO1 growth/biofilm, A600, 12 h; higher = more signal.
Experiment [16] in a line: growth modulation of vineyard yeast isolate – strain RM11-1a, OD600, basal, 24 h, primary screen (AID 1177).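 Also: cultures grown under basal conditions with no added stressor; test concentration not given here.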 Particulars: S. cerevisiae RM11-1a growth, OD600, 24 h; higher = more signal, called active from +8 up or from −8 down.
A short description of experiment [17]: growth of efflux-deficient E. coli DRC39 – strain DRC39, OD650, 24 h, E. coli filamentation inducers, primary screen (AID 1178).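 Also: growth measured as culture turbidity by optical density at 650 nm; test concentration not given here.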 The settings on record: E. coli DRC39 acrAB, higher = more signal, called active from +8 up or from −8 down.
Experiment [18] can be described thus: growth of efflux-deficient E. coli DRC39 – strain DRC39, OD650, 48 h, E. coli filamentation inducers, primary screen (AID 1179).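 Also: screen aims at cell division blockers that make cells filament.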 Particulars: E. coli DRC39 delta-acrAB growth, higher = more signal, called active from +8 up or from −8 down.
Experiment [19] in a line: viability profiling in RPMI8226 myeloma cells – cell-based, resazurin fluorescence, basal, 24 h, PK04 Diversity Set, profiling panel (AID 1180).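 Also: RPMI8826 multiple myeloma cell line at 5000 cells per well; test concentration not given here.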 Particulars: higher = more signal.
Experiment [20] addresses E3 ubiquitin-protein ligase XIAP (Homo sapiens) (UniProt P98170). The experiment can be described thus: small molecules binding XIAP protein – biophysical, small-molecule microarray, fluorescence 635 nm, primary screen (AID 1181).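 Also: score merges 667 nm emission and signal to noise over triplicate slides.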 The settings on record: higher = more signal.

Chain of Dihydroorotate dehydrogenase (quinone), mitochondrial (Plasmodium falciparum (isolate 3D7)) (Q08210 whole entry, looked up): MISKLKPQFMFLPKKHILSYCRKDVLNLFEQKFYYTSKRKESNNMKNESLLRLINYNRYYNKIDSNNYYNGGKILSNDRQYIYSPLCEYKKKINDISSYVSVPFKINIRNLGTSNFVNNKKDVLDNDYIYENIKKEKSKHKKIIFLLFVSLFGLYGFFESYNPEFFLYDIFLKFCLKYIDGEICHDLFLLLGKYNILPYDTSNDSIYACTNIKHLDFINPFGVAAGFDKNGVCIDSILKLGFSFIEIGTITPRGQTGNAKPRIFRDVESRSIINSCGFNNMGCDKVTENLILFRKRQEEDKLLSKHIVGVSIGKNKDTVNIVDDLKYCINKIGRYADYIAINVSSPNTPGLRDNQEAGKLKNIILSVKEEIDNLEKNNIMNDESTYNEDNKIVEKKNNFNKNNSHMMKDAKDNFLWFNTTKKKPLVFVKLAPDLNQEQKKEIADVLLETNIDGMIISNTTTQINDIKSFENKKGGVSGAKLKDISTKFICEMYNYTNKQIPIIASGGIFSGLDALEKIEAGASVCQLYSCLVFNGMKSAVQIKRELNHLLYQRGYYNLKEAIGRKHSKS
Chain of E3 ubiquitin-protein ligase XIAP (Homo sapiens) (P98170 whole entry, looked up): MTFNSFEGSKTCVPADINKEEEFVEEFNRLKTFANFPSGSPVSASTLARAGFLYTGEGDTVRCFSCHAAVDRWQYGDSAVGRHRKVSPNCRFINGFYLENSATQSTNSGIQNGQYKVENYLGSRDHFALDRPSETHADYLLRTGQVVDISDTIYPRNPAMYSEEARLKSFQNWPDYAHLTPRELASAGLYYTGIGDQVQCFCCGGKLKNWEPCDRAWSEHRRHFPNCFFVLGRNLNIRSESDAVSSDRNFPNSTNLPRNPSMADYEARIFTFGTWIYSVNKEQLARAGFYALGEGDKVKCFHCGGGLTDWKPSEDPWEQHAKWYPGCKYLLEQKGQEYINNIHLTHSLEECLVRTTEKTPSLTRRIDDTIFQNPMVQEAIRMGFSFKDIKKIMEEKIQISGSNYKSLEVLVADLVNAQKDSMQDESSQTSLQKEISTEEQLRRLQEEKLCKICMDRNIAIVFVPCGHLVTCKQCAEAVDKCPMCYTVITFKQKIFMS

With `C=CCN1C(=O)[C@]2(O[C@H](CCO)[C@@H]([Si](C)(C)c3ccc(OC)cc3)[C@@H]2C)c2cc(N3C(=O)c4ccccc4Oc4ccccc43)ccc21`, the z-score in experiment [1] was -3.65; in experiment [2], 0.139; in experiment [3], -4.64; in experiment [4] it was -2.73; in experiment [5] it was -4.35; in [6], -2.08. For the same compound, the z-score is -0.599 (inactive) in experiment [7]; -1.04 in experiment [8]; -2.15 in experiment [9]; -5.48 (inactive) in experiment [10]; -5.91 in experiment [11]; 0.84 (inactive) in experiment [12]. Further, the z-score in experiment [13] is -8.74 (active); in experiment [15], 0.106 (inactive); in experiment [16], 4.06 (inactive); in [17], 0.229 (inactive); in experiment [18], -0.757 (inactive); in experiment [19] it was -6.28. Also, the composite z-score in experiment [14] is 1.11 (inactive); in experiment [20] it was -0.138.
Take `C=C[C@H](C)[C@@H](OC(=O)Nc1ccc(SC)cc1)c1ccc(OCCO)cc1`: the z-score in [1] is -0.305; in experiment [2] it was -0.0489; in experiment [3], -0.232; in [4], -1.69; in experiment [5], -1.81; in [6], -3.37. The z-score was -0.168 (inactive) in [7]; -0.639 in experiment [8]; -0.114 in experiment [9]; -0.505 (inactive) in experiment [10]; -1.01 in [11]; -0.773 (inactive) in experiment [12]. Moreover, the z-score in experiment [13] was -0.715 (inactive); in experiment [15], 0.696 (inactive); in experiment [16], 1.08 (inactive); in experiment [17], -1.55 (inactive); in experiment [18], -1.71 (inactive); in experiment [19], -0.894. Moreover, the composite z-score in experiment [14] is 0.918 (inactive); in experiment [20], -0.208.
Take `CC(C)c1ccc(NN2C(C(O)c3ccccc3)C=CC3C(=O)N(c4ccccc4)C(=O)C32)cc1` (stereo not given): the z-score in experiment [1] was 1.53; in [2] it was -1.6; in [3], 1.22; in experiment [4] it was -0.168; in [5] it was 0.159; in experiment [6], -1.13. Further, the z-score was 0.821 (inactive) in experiment [7]; -0.197 in experiment [8]; -0.906 in experiment [9]; 0.235 (inactive) in experiment [10]; 0.685 in [11]; -1.79 (inactive) in [12]. The z-score was -2.57 (inactive) in experiment [13]; 1.16 (inactive) in [15]; 1.58 (inactive) in [16]; 0.493 (inactive) in experiment [17]; 0.289 (inactive) in experiment [18]; 0.039 in experiment [19]. For the same compound, the composite z-score in [14] is 1.25 (inactive); in [20], -0.0669.
For `COC(=O)C(CC#Cc1ccc2c(c1)[C@]1(C(=O)N2)[C@H](C(=O)N2CCCCCCC2)[C@H]2C(=O)O[C@H](c3ccccc3)[C@H](c3ccccc3)N2[C@@H]1c1ccc(OCCO)cc1)C(=O)OC`, the z-score in experiment [1] is -0.369; in experiment [2] it was 0.231; in [3], 0.0259; in [4], -0.236; in experiment [5], 0.164; in experiment [6], -0.738. For the same compound, the z-score in experiment [7] was -2.32 (inactive); in experiment [8] it was -1.04; in [9], -1.44; in experiment [10] it was 1.29 (inactive); in [11], 0.883; in experiment [12], 1.43 (inactive). Besides, the z-score was 0.229 (inactive) in [13]; 2.05 (inactive) in experiment [15]; 0.415 (inactive) in [16]; 0.0679 (inactive) in experiment [17]; -0.878 (inactive) in experiment [18]; 0.0283 in experiment [19]. Also, the composite z-score is -1.22 (inactive) in [14] and 2.59 in [20].
Consider `C=C(CCCC)/C(=C/C[C@@H](OC(C)=O)c1ccc(OCCO)cc1)c1cc(C(=O)OC)ccc1OC`, for which the z-score in experiment [1] is -0.144; in experiment [2], -0.703; in [3], 0.447; in experiment [4], -3.33; in experiment [5] it was -3.24; in experiment [6], 0.621. The z-score was -1.5 (inactive) in [7]; -0.826 in experiment [8]; -1.3 in experiment [9]; 0.293 (inactive) in experiment [10]; 0.353 in experiment [11]; -0.107 (inactive) in experiment [12]. Besides, the z-score in [13] is -1.36 (inactive); in experiment [15], 0.862 (inactive); in experiment [16], -0.319 (inactive); in experiment [17] it was 0.173 (inactive); in experiment [18], 0.107 (inactive); in [19], -0.808. The values for the composite z-score in [14] and in [20] were -2.64 (inactive) and -0.0274, respectively.
With `COC(=O)[C@@]1(Cc2ccc(F)cc2)[C@H]2c3cc(C(=O)N(C)C)n(Cc4ccc(C(F)(F)F)nc4)c3C[C@H]2CN1C(=O)c1ccccc1`, the z-score was -0.509 in [1]; -0.602 in experiment [2]; 0.158 in experiment [3]; -0.201 in [4]; -1.36 in [5]; 1.79 in [6]. The z-score is -0.602 (inactive) in [7]; -0.135 in experiment [8]; -1.48 in experiment [9]; -0.695 (inactive) in experiment [10]; -0.575 in [11]; 0.512 (inactive) in experiment [12]. Besides, the z-score is -1.04 (inactive) in experiment [13]; -0.359 (inactive) in [15]; 0.337 (inactive) in [16]; -0.532 (inactive) in experiment [17]; -0.171 (inactive) in experiment [18]; -0.912 in experiment [19]. Moreover, the composite z-score in experiment [14] was 0.0058 (inactive); in experiment [20], 0.109.
For `COC(=O)C1=CC(c2ccc(CO)cc2)=CC(C2CC2)N(Cc2cc3c(cc2Br)OCO3)C=C1C(=O)OC` (stereo not given), the z-score in experiment [1] is -0.0232; in experiment [2], 0.679; in experiment [3] it was 0.522; in experiment [4] it was -0.785; in experiment [5], -2.39; in experiment [6] it was 0.733. Moreover, the z-score in [7] is 0.278 (inactive); in experiment [8], -0.563; in experiment [9] it was -1.34; in [10], -1.15 (inactive); in [11], -0.0995; in experiment [12] it was -3.02 (inactive). In addition, the z-score in experiment [13] was -1.42 (inactive); in experiment [15], 0.158 (inactive); in [16], -0.069 (inactive); in experiment [17], 0.164 (inactive); in experiment [18], -0.0391 (inactive); in experiment [19] it was -1.25. The composite z-score in experiment [14] is -4.43 (inactive); in experiment [20] it was 0.172.
On to `O=C1NC(=O)C2C1C=CC(C(O)C(O)CO)N2Nc1ccccn1` (stereo not given), for which the z-score is 0.159 in [1]; -0.28 in [2]; 2.19 in [3]; 0.434 in experiment [4]; 0.476 in experiment [5]; 0.361 in experiment [6]. The z-score is 0.117 (inactive) in experiment [7]; -0.627 in experiment [8]; 0.123 in [9]; -1.65 (inactive) in experiment [10]; -0.908 in experiment [11]; 0.802 (inactive) in experiment [12]. Further, the z-score in experiment [13] was -0.872 (inactive); in [15] it was 1.11 (inactive); in experiment [16], -0.645 (inactive); in experiment [17] it was -0.0259 (inactive); in [18], 0.61 (inactive); in experiment [19] it was -0.885. In addition, the composite z-score in [14] was -0.683 (inactive); in experiment [20], -0.195.
On to `COC(=O)C1=CC(CCCO)=CC(c2ccc(CN3CCCC3)cc2)N(C)C=C1C(=O)OC` (stereo not given), for which the z-score in [1] is 0.71; in [2], -0.0962; in experiment [3], 0.204; in experiment [4], 0.608; in [5] it was 0.433; in [6], 0.91. Further, the z-score in [7] was 0.735 (inactive); in experiment [8], 0.173; in [9], -0.537; in [10], -0.632 (inactive); in experiment [11], 0.407; in experiment [12] it was 0.0335 (inactive). Further, the z-score in experiment [13] was -0.381 (inactive); in experiment [15], 0.543 (inactive); in experiment [16], 0.326 (inactive); in [17], 0.98 (inactive); in experiment [18], 1.32 (inactive); in experiment [19], 0.154. Also, the composite z-score in experiment [14] was -1.58 (inactive); in [20], -0.153.
